Measurements from PubChem BioAssay (NCI).
Several values for one entry are separate records, joined by “and”; a condition that tells them apart may be missing. Equal entries are not always repeated. The panel holds about 83,000 compounds, 20% with a hit somewhere; the sample as a whole holds those more often.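 A percent growth of 40 corresponds to 60% growth inhibition; 0 means no net growth; -100 means all cells died. Active threshold: below 10.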

How the values were obtained:
Assay in all cases: NCI-60 one-dose screen, 48 h (100 = growth as untreated, 0 = no growth, -100 = all killed)
NCI-H226 lung = test system: NCI-H226 lung
NCI-H322M lung = test system: NCI-H322M lung
HOP-62 NSCLC = test system: HOP-62 NSCLC
NCI-H460 lung = test system: NCI-H460 lung
HOP-92 NSCLC = conditions: 10 µM unless noted
NCI-H522 lung = conditions: 10 µM unless noted
A549/ATCC NSCLC = test system: A549/ATCC NSCLC
786-0 renal = test system: 786-0 renal
COLO 205 colon = test system: COLO 205 colon
DU-145 prostate = test system: DU-145 prostate
K-562 leukemia = test system: K-562 leukemia
MALME-3M melanoma = test system: MALME-3M melanoma
MDA-MB-231 breast = test system: MDA-MB-231 breast
RXF 393 renal = test system: RXF 393 renal
SF-268 CNS = test system: SF-268 CNS
SF-295 CNS = test system: SF-295 CNS
SF-539 CNS = test system: SF-539 CNS
UACC-257 melanoma = conditions: 10 µM unless noted
M14 melanoma = test system: M14 melanoma

Measured: growth

Cc1cnc(N)s1
inactive: NCI-H226 lung; 10 µM unless noted 90.6% | NCI-H322M lung; 10 µM unless noted 99.6% | HOP-62 NSCLC; 10 µM unless noted 78.3% | NCI-H460 lung; 10 µM unless noted 105% | HOP-92 NSCLC 91.3% | NCI-H522 lung 77.9% | A549/ATCC NSCLC; 10 µM unless noted 69% | 786-0 renal; 10 µM unless noted 106% | COLO 205 colon; 10 µM unless noted 102% | DU-145 prostate; 10 µM unless noted 106% | K-562 leukemia; 10 µM unless noted 92.9% | MALME-3M melanoma; 10 µM unless noted 98.1% | MDA-MB-231 breast; 10 µM unless noted 91.6% | RXF 393 renal; 10 µM unless noted 105% | SF-268 CNS; 10 µM unless noted 93.8% | SF-295 CNS; 10 µM unless noted 98.3% | SF-539 CNS; 10 µM unless noted 103% | UACC-257 melanoma 84.4% | M14 melanoma; 10 µM unless noted 91.9%

COc1ccc(/C=N/NC(N)=S)cc1
inactive: NCI-H226 lung; 10 µM unless noted 105% | NCI-H322M lung; 10 µM unless noted 103% | HOP-62 NSCLC; 10 µM unless noted 93.4% | NCI-H460 lung; 10 µM unless noted 103% | HOP-92 NSCLC 68.4% | NCI-H522 lung 89.4% | A549/ATCC NSCLC; 10 µM unless noted 82.1% | 786-0 renal; 10 µM unless noted 98.3% | COLO 205 colon; 10 µM unless noted 106% | DU-145 prostate; 10 µM unless noted 110% | K-562 leukemia; 10 µM unless noted 106% | MALME-3M melanoma; 10 µM unless noted 94.4% | MDA-MB-231 breast; 10 µM unless noted 101% | RXF 393 renal; 10 µM unless noted 95.8% | SF-268 CNS; 10 µM unless noted 104% | SF-295 CNS; 10 µM unless noted 106% | SF-539 CNS; 10 µM unless noted 103% | UACC-257 melanoma 102% | M14 melanoma; 10 µM unless noted 96.3%

CCC(=O)Oc1ccc(OCc2ccccc2)cc1
inactive: NCI-H226 lung; 10 µM unless noted 104% and 103% | NCI-H322M lung; 10 µM unless noted 120% and 92.3% | HOP-62 NSCLC; 10 µM unless noted 107% and 94.8% | NCI-H460 lung; 10 µM unless noted 99.4% and 93.7% | HOP-92 NSCLC 89.1% | NCI-H522 lung 88.3% and 77% | A549/ATCC NSCLC; 10 µM unless noted 99.7% and 102% | 786-0 renal; 10 µM unless noted 81.5% and 79.6% | COLO 205 colon; 10 µM unless noted 124% and 113% | DU-145 prostate; 10 µM unless noted 96.9% and 88.9% | K-562 leukemia; 10 µM unless noted 86% and 88.4% | MALME-3M melanoma; 10 µM unless noted 107% and 86.6% | MDA-MB-231 breast; 10 µM unless noted 60.1% and 68.4% | RXF 393 renal; 10 µM unless noted 94% and 100% | SF-268 CNS; 10 µM unless noted 75% and 85.5% | SF-295 CNS; 10 µM unless noted 95.4% and 75.9% | SF-539 CNS; 10 µM unless noted 56.2% and 65.3% | UACC-257 melanoma 130% and 108% | M14 melanoma; 10 µM unless noted 101% and 77.3%

CCN(CC)C(CC(=O)c1ccccc1)C(=O)c1ccccc1 (stereo not drawn)
inactive: NCI-H226 lung; 10 µM unless noted 95% | NCI-H322M lung; 10 µM unless noted 107% | HOP-62 NSCLC; 10 µM unless noted 116% | HOP-92 NSCLC 93.4% | NCI-H522 lung 71.7% | A549/ATCC NSCLC; 10 µM unless noted 102% | 786-0 renal; 10 µM unless noted 93.5% | COLO 205 colon; 10 µM unless noted 77.8% | DU-145 prostate; 10 µM unless noted 99.9% | K-562 leukemia; 10 µM unless noted 38.2% | MALME-3M melanoma; 10 µM unless noted 104% | MDA-MB-231 breast; 10 µM unless noted 110% | RXF 393 renal; 10 µM unless noted 115% | SF-268 CNS; 10 µM unless noted 98% | SF-295 CNS; 10 µM unless noted 103% | SF-539 CNS; 10 µM unless noted 101% | UACC-257 melanoma 95.5% | M14 melanoma; 10 µM unless noted 105%

CNc1ccc(O)cc1
inactive: NCI-H226 lung; 10 µM unless noted 85.2% and 93.6% | NCI-H322M lung; 10 µM unless noted 122% and 98.3% | HOP-62 NSCLC; 10 µM unless noted 104% | NCI-H460 lung; 10 µM unless noted 105% and 115% | HOP-92 NSCLC 102% | NCI-H522 lung 96.3% and 93% | A549/ATCC NSCLC; 10 µM unless noted 104% and 114% | 786-0 renal; 10 µM unless noted 109% and 106% | COLO 205 colon; 10 µM unless noted 132% and 117% | DU-145 prostate; 10 µM unless noted 121% and 113% | K-562 leukemia; 10 µM unless noted 104% and 118% | MALME-3M melanoma; 10 µM unless noted 110% and 107% | MDA-MB-231 breast; 10 µM unless noted 104% and 98.9% | RXF 393 renal; 10 µM unless noted 95.6% and 114% | SF-268 CNS; 10 µM unless noted 121% and 113% | SF-295 CNS; 10 µM unless noted 101% | SF-539 CNS; 10 µM unless noted 104% and 107% | UACC-257 melanoma 91.5% and 115% | M14 melanoma; 10 µM unless noted 118% and 113%

O=c1ccn2c(n1)OC1CC2OC1COC(c1ccccc1)(c1ccccc1)c1ccccc1 (stereo not drawn)
inactive: NCI-H226 lung; 10 µM 102% | NCI-H226 lung; 100 µM 90.5% | NCI-H322M lung; 10 µM 106% | NCI-H322M lung; 100 µM 49.9% | HOP-62 NSCLC; 10 µM 99.6% | HOP-62 NSCLC; 100 µM 96.3% | NCI-H460 lung; 10 µM 106% | NCI-H460 lung; 100 µM 94.5% | HOP-92 NSCLC 72.4% [100 µM] | NCI-H522 lung 60.7% [100 µM] | A549/ATCC NSCLC; 10 µM 93.5% | A549/ATCC NSCLC; 100 µM 83% | 786-0 renal; 10 µM 113% | 786-0 renal; 100 µM 86.1% | COLO 205 colon; 10 µM 112% | COLO 205 colon; 100 µM 115% | DU-145 prostate; 10 µM 115% | DU-145 prostate; 100 µM 99.1% | K-562 leukemia; 10 µM 102% | K-562 leukemia; 100 µM 50.4% | MALME-3M melanoma; 10 µM 119% | MALME-3M melanoma; 100 µM 95% | MDA-MB-231 breast; 10 µM 111% | MDA-MB-231 breast; 100 µM 82.1% | RXF 393 renal; 10 µM 107% | RXF 393 renal; 100 µM 75.8% | SF-268 CNS; 10 µM 119% | SF-268 CNS; 100 µM 76.3% | SF-295 CNS; 10 µM 118% | SF-295 CNS; 100 µM 67.1% | SF-539 CNS; 10 µM 110% | SF-539 CNS; 100 µM 48.8% | UACC-257 melanoma 93.8% [100 µM] | M14 melanoma; 10 µM 112% | M14 melanoma; 100 µM 46.1%

Clc1ccc2sc(-c3ccccc3)nc2c1
inactive: NCI-H226 lung; 10 µM unless noted 82.2% | NCI-H322M lung; 10 µM unless noted 102% | HOP-62 NSCLC; 10 µM unless noted 74.5% | NCI-H460 lung; 10 µM unless noted 80% | HOP-92 NSCLC 105% | NCI-H522 lung 82.5% | A549/ATCC NSCLC; 10 µM unless noted 71.4% | 786-0 renal; 10 µM unless noted 108% | COLO 205 colon; 10 µM unless noted 115% | DU-145 prostate; 10 µM unless noted 113% | K-562 leukemia; 10 µM unless noted 92.9% | MALME-3M melanoma; 10 µM unless noted 104% | MDA-MB-231 breast; 10 µM unless noted 80.3% | RXF 393 renal; 10 µM unless noted 103% | SF-268 CNS; 10 µM unless noted 96% | SF-295 CNS; 10 µM unless noted 100% | SF-539 CNS; 10 µM unless noted 95.5% | UACC-257 melanoma 65.6% | M14 melanoma; 10 µM unless noted 102%
